In the library only some 8% were active in any assay of this set; here they are far more common.
HT1080NT lethal – qHTS for induction of synthetic lethality in tumor cells producing 2HG: qHTS for the HT-1080-NT fibrosarcoma cell line | Potency, µM (titrated, usually from 46.1 µM), for inactives: at the top dose activity, negative = less viability, most hits filed as cytotoxic | HT-1080-NT fibrosarcoma viability, CellTiter-Glo ATP luminescence, 48 h | 360,000 compounds, 1.6% hits | AID 686970, 2013;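 also: NT is the 2HG producing partner of a matched IDH1 knockdown line; 0% = DMSO-treated cells and -100% = media-only wells without cells; nearly all actives have a fitted effect of over 55% in size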
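Viability by CellTiter-Glo luminescence after 48 h compound exposure at 37C of HT-1080-NT cells (750/well, RPMI, 5% FBS). % activity scaled between DMSO wells and medium-only wells, then curve-fitted and categorized by curve class.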
KB-V1 cytotox – qHTS assay for MDR1-selective chemotherapeutics: Primary screen using the drug-selected MDR subline cells KB-V1; KB-V1 MDR cells viability, CellTiter-Glo, 72 h; Potency, µM (titrated, usually from 46.1 µM), usual class: cytotoxic; 400,000 compounds, 3.4% hits; also: % is scaled to controls: 0 for no effect and ±100 for the full control effect; nearly all actives have a fitted effect of over 60% in size
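Potencies derive from concentration-effect curves fitted to normalized luminescence (CellTiter-Glo) of KB-V1 cells treated for 72 h at 37 degrees C in phenol-red-free DMEM containing 10% FBS.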
KB-3-1 tox – qHTS assay for MDR1-selective chemotherapeutics: Primary screen using the parental adenocarcinoma cell KB-3-1. 400,000 compounds, 1.4% hits. KB-3-1 viability, CellTiter-Glo ATP luminescence, 72 h. Potency, µM (series often up to 46.1 µM), usual class: cytotoxic; also: % is scaled to controls: 0 for no effect and ±100 for the full control effect; nearly all actives have a fitted effect of over 60% in size
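Cytotoxicity in the drug-sensitive parental line KB-3-1 was scored as loss of CellTiter-Glo luminescence following 72 h incubation with compound. Values come from curve fitting of normalized concentration-response data.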
HT1080 IDH1KD tx – qHTS for induction of synthetic lethality in tumor cells producing 2HG: qHTS for the HT-1080-IDH1KD cell line; Potency, µM (titrated, usually from 46.1 µM), for inactives: at the top dose activity, negative = toxicity, actives largely listed as cytotoxic; 360,000 compounds, 2% hits; AID 686971, 2013; HT-1080 IDH1 knockdown viability, ATP luminescence, 48 h;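 also: 0% = DMSO wells and -100% = cell-free medium wells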
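HT-1080-IDH1KD cells (IDH1 knocked down), 750/well in RPMI with 5% FBS, treated with compound 48 h at 37 degrees C. Viability by CellTiter-Glo luminescence, normalised to DMSO and no-cell wells; concentration-response curves classed.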
MCF10A rerep – A quantitative high throughput screen for small molecules that induce DNA re-replication in MCF 10a normal breast cells. MCF 10A DNA re-replication, Hoechst nuclear intensity, 48 h. Potency, µM (series often up to 46.1 µM), for the others: at the top dose activity, positive = re-replication, hits mostly activators. 350,000 compounds, 2.9% hits. AID 624296, 2012; also: % of control where 0% means no effect; nearly all actives have a fitted effect of over 50% in size
SW480 rereplic – A quantitative high throughput screen for small molecules that induce DNA re-replication in SW480 colon adenocarcinoma cells. 340,000 compounds, 1.8% hits. SW480 DNA re-replication, Hoechst DNA content imaging, 48 h. Potency, µM (top dose mostly 46.1 µM), inactives show at the top dose re-replication activation, hits mostly activators; also: % of control where 0% means no effect; nearly all actives have a fitted effect of over 55% in size
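Quantitative HTS format with DMSO vehicle controls; 48 hr drug incubation at 37 C, then 40 min Hoechst staining and scanning imager measurement at 405 nm excitation.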
* = called active by the depositor; i = inactive; ? = inconclusive; . = no result shown; [ ] = dose if it differs, or a comment. Calls follow the shape of the dose curve; as a rule, active = well fitted curve in the direction sought with a large enough effect; inconclusive = small, poorly fitted or top-dose-only effect, or another doubt; inactive = no such curve, though single readings can be large; an effect the other way counts as inactive or inconclusive. Potency is read from the fitted curve at half-maximal effect.

SMILES	HT1080NT lethal	KB-V1 cytotox	KB-3-1 tox	HT1080 IDH1KD tx	MCF10A rerep	SW480 rereplic
Cc1cc(=O)oc2cc3c(cc12)OCCO3	15%	i	i	15%	12%	0%
Cn1nc(-c2ccc(N3CCOCC3)c(NS(=O)(=O)c3ccc(Cl)cc3)c2)c2ccccc2c1=O	?	?	?	18µM*	?	-2%[9.22 µM]
Cc1ccc(C(=O)N(CN2CCCC2=O)c2ccc(F)cc2)cc1C	23%	18µM*	i	0%	3%	-13%
CCOc1ccccc1CNC(=O)c1cc2oc3ccccc3c2n1CC	-28%	?	?	?	18µM*	4%
O=C(Cn1ccc(=O)[nH]c1=O)Nc1nccs1	-3%	i	i	1%	.	.
O=C(CCC1CCCN(C(=O)c2ccco2)C1)NCc1ccccc1F (stereo unspecified)	-15%	i	i	-29%	4%	4%
O=C(NC1CCNCC1)C1CC1	2%	i	i	10%	7%	16%
Cc1ccc(C(=O)NCCn2cc(SCC(=O)Nc3nnc(C)s3)c3ccccc32)cc1	-15%	i	i	-2%	12%	2%
COc1ccccc1OCCNC(=O)c1cccc(S(=O)(=O)N2CCN(Cc3ccccc3)CC2)c1	-12%	i	i	-12%	1%	-1%
CCN(C(=O)CCc1nc(-c2ccc(OC)cc2)no1)c1cc(OC)ccc1OC	-12%	16µM*	?	-10%	-14%	0%
Cc1ccc(S(=O)(=O)CC(CN2CCCCC2)N2CCCCC2)cc1 (stereo unspecified)	18µM*	i	?	18µM*	?	-1%
S=c1[nH]nc(Cn2nnc3ccccc32)n1-c1ccccc1	7%	i	i	16%	2%	3%
Cc1ccccc1OCCNc1cc(N2CCCCC2)ccc1[N+](=O)[O-]	-14%	?	i	-19%	24%	0%
Cc1ccc(C(=O)c2ccccc2C(=O)OCC(=O)Nc2cccc([N+](=O)[O-])c2)cc1	1%	23µM*	i	0%	18%	2%
CCn1c(COc2ccccc2)nnc1SCC(=O)Nc1cc(OC)ccc1OC	-4%	13µM*	i	-10%	3%	4%
CCC(C(=O)OCC(=O)c1ccc(OC)cc1OC)c1ccccc1 (stereo unspecified)	-1%[9.24 µM]	i	?	4%	-1%	7%
O=C(COC(=O)c1cccc(C(F)(F)F)c1)NCc1ccc(Cl)cc1	5%	i	i	3%	4%	-4%
CC1(c2ccc(O)cc2)NC(=O)N(c2ccccc2)N1 (stereo unspecified)	5.8µM*	i	i	10µM*	28%	5%
COc1ccc(CNC(=O)CC2(CC(=O)O)CCCCC2)cc1	-1%	i	i	-2%	-17%	-1%
CC(C)(C)C(=O)NC(c1ccccc1)c1c(O)ccc2ccccc12 (stereo unspecified)	21%	i	i	13%	24%	16%
COc1ccc(C(c2c(O)ccc3ccccc23)N2CCOCC2)c(OC)c1 (stereo unspecified)	-8%	i	i	?	3.3µM*	?
COc1cnc(-c2ccccn2)nc1Sc1cccc(Cl)c1	?	?	i	?	21µM*	12µM*
Cc1cccc(C2CC(=O)Nc3cc4c(cc32)OCO4)c1 (stereo unspecified)	.	i	?	.	.	.
CCc1cc(SC#N)cc(CC)c1NC(=O)CCl	?	?	21µM*	21µM*	16µM*	23µM*
O=C(Nc1ccc(N2CCOCC2)cc1)c1cc2c(s1)CCCCC2	-3%	i	?	7.3µM*	16%	?
SMILES	HT1080NT lethal	KB-V1 cytotox	KB-3-1 tox	HT1080 IDH1KD tx	MCF10A rerep	SW480 rereplic
CCn1ccnc1CN(C)Cc1cn(-c2cccc(C)c2)nc1-c1cccc(F)c1	-16%	?	?	-29%	5.8µM*	?
CCN1C[C@@H]2[C@@H]3C(=O)N(C)C(=O)[C@@H]3[C@](C)(C1=O)N2C(=O)c1ccc(Cl)cc1	7%	i	i	6%	28%	?
COC(=O)[C@@]1(Cc2ccc(F)cc2)[C@H]2c3cc(C(=O)N4CCCC4)n(CC4CC4)c3C[C@H]2CN1C(=O)c1ccccc1	?	?	i	?	.	.
c1ccc(-c2cn(C[C@H]3CC[C@H](Cn4cc(-c5ccccn5)nn4)O3)nn2)nc1	25%	i	i	1%	3%	1%
CCOC(=O)c1c(-c2ccccc2)oc2cc(CN(C)C)c(O)c(CN(C)C)c12	?	?	?	11µM*	?	?
O=[N+]([O-])c1cc(C(F)(F)F)ccc1NCCCCNS(=O)(=O)c1ccc(Cl)cc1	?	21µM*	?	?	16%	?
CCOC(=O)C1=CN(Cc2cccc(F)c2)S(=O)(=O)N(C)C1c1ccc(C(F)(F)F)cc1 (stereo unspecified)	12%	i	i	0%	5%	18%
Cc1ccc(C(C(=O)NC2CCCC2)N(C(=O)Cc2cccs2)c2ccc(C)c(C)c2)o1 (stereo unspecified)	0%	21µM*	i	?	1%	?
CCCCN(C(=O)CN1C(=O)C2CCCCC2C1=O)c1c(N)n(CCCC)c(=O)[nH]c1=O (stereo unspecified)	15%	i	i	16%	-20%	-129%
CCn1c(C)c(C)c2cc(C(=O)N3CCc4ccccc4C3)ccc21	?	?	13µM*	16µM*	3.7µM*	?
COc1ccc(-c2nc3cccc(C)n3c2NCc2ccco2)cc1OC	-4%	i	i	-2%	19%	-2%
O=C(N/N=C\c1ccc(-c2ccccc2[N+](=O)[O-])o1)C1COc2ccccc2O1 (stereo unspecified)	9%	i	i	8%	2%	?
Cc1ccc(S(=O)(=O)N(CC(=O)NC2CCCC2)c2cccc(C)c2)cc1	10%	4.1µM*	i	7%	-6%	-4%
Cc1c(C)n(Cc2ccccc2)c2ccc(C(=O)OCCCN(C)C)cc12	15µM*	?	?	13µM*	21µM*	?
COc1ccccc1C(c1nnnn1CCc1ccccc1)N1CCN(c2ccccc2)CC1 (stereo unspecified)	11%	i	i	9%	6%	1%
CCc1ccc2nc(N(CCCN(C)C)C(=O)c3ccc(S(=O)(=O)N4CCCC4)cc3)sc2c1	-29%	i	i	-28%	?	?
COc1ccc(-c2ccc(C#N)c(SCC(=O)Nc3sc4c(c3C#N)CCC4)n2)cc1OC	2%	?	?	6%	2.9µM*	2.1µM*
